Several values for one entry are separate records, joined by “and”; a condition that tells them apart may be missing. Equal values may be shown once. Some compounds were tested as several samples or in several runs, with calls that do not always agree. Activity calls are given as the source filed them. The calls were made as follows: active = hit-call score of the fitted dose curve at least 0.9, where 1 is the maximum; inactive = score below 0.9.
Columns and labels:
[1] = APR_HepG2_CellCycleArrest_24hr: Apredica 24-hour HepG2 Assay for Cell Cycle Arrest (AID 2282905); conditions: imaging, actives raise or lower the signal;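 also: cell cycle arrest scored as ratio of 2N to 4N nuclear DNA content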
How it was run: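 HepG2 cells were exposed to compounds at 0.39–200 uM (ten concentrations, duplicate) in 0.5% v/v DMSO for 24 hr. After formaldehyde fixation and Triton permeabilization, Hoechst 33342-stained nuclei were imaged at 20x; DNA content was quantified, with bidirectional fitting against DMSO.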

[2] = APR_HepG2_StressKinase_1hr: Apredica 1-hour HepG2 Assay for Stress Kinase (AID 2282906); conditions: HepG2 stress kinase (phospho-c-Jun) imaging, actives raise or lower the signal
How it was run: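 HepG2 cells dosed 0.39-200 uM (0.5% DMSO) for 1 h, then formaldehyde-fixed. Stress kinase read by phospho-c-Jun immunofluorescence using high-content imaging; bidirectional fit vs DMSO.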

[3] = APR_HepG2_NuclearSize_24hr: Apredica 24-hour HepG2 Assay for Nuclear Size (AID 2282907); conditions: high-content imaging, actives raise or lower the signal
How it was run: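 HepG2 human liver cells were exposed for 24 hr to compounds at 0.39–200 uM (ten concentrations, duplicate) in 0.5% v/v DMSO. They were then formaldehyde-fixed, Triton-permeabilized and Hoechst 33342-stained, and nuclear diameter was imaged at 20x. Bidirectional fits were made against DMSO.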

[4] = APR_HepG2_CellLoss_24hr: Apredica 24-hour HepG2 Assay for Cell Loss (AID 2282908); conditions: high-content imaging;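 as to AC50: fit in both directions so a hit may be cell loss or gain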
How it was run: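 Compounds were tested at 0.39–200 uM in duplicate with 0.5% v/v DMSO final. Cells were then fixed in 3.7% formaldehyde, Hoechst 33342 nuclei were imaged at 20x by HCS, and cell number was fitted bidirectionally against DMSO.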

[5] = APR_HepG2_MitoticArrest_24hr: Apredica 24-hour HepG2 Assay for Mitotic Arrest (AID 2282910); conditions: high-content imaging, actives raise or lower the signal
How it was run: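 HepG2 cells, 24 h exposure at 0.39-200 uM (10 concentrations, duplicate, 0.5% DMSO). Fixed, stained for phospho-histone H3 with Hoechst; imaged by high-content microscopy, bidirectional fit versus DMSO.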

[6] = APR_HepG2_MitoMembPot_24hr: Apredica 24-hour HepG2 Assay for Mitochondrial Membrane Potential (AID 2282911); conditions: imaging, actives raise or lower the signal
How it was run: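 Cells are dosed for 24 hr across 0.39 to 200 uM with solvent held at 0.5% DMSO. They are then stained with 250 nM MitoTracker Red CMXRos for 30 min, fixed in 3.7% formaldehyde and imaged.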

[7] = APR_HepG2_MitoMass_24hr: Apredica 24-hour HepG2 Assay for Mitochondrial Mass (AID 2282912); conditions: high-content imaging, actives raise or lower the signal
How it was run: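 Human HepG2 liver cells were exposed for 24 hr to compounds at 0.39–200 uM (duplicates, 0.5% v/v DMSO final). They were stained live with 250 nM MitoTracker Red CMXRos for 30 min, fixed in 3.7% formaldehyde, and imaged by HCS fluorescence; signals were fitted bidirectionally against DMSO.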

[8] = APR_HepG2_p53Act_24hr: Apredica 24-hour HepG2 Assay for p53 Activation (AID 2282913); conditions: high-content imaging, actives raise or lower the signal;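 also: p53 protein immunofluorescence averaged per cell in HepG2 with Hoechst nuclei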
How it was run: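 Human HepG2 liver cells; 24 hr cpd treatment, 0.39–200 uM, 0.5% DMSO final. Fixed in 3.7% formaldehyde, permeabilized with 0.5% Triton X-100, stained with anti-p53/Cy5 plus Hoechst 33342. Six images per well at 20x; gain or loss vs DMSO.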

[9] = APR_HepG2_CellCycleArrest_72hr: Apredica 72-hour HepG2 Assay for Cell Cycle Arrest (AID 2282914); conditions: high-content imaging, actives raise or lower the signal
How it was run: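 Read-out is Hoechst-stained nuclear DNA content measured by automated fluorescence imaging (20x, six images per well), fitted in both directions relative to DMSO. Human HepG2 liver cells received 0.39–200 uM compound for 72 hr at 0.5% v/v DMSO.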

[10] = APR_HepG2_P-H2AX_72hr: Apredica 72-hour HepG2 Assay for H2AX Phosphorylation (AID 2282916); conditions: imaging, actives raise or lower the signal;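 also: phospho-histone H2A.x immunostain intensity per cell marking DNA damage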
How it was run: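 HepG2 human liver cells were exposed for 72 hr to compounds at 0.39–200 uM (10 concentrations, duplicate per plate) in 0.5% v/v DMSO. Fixed, permeabilized cells were immunolabeled for phospho-histone H2A.x with Hoechst 33342 and imaged by HCS fluorescence; bidirectional fit versus DMSO.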

[11] = APR_HepG2_MitoMembPot_72hr: Apredica 72-hour HepG2 Assay for Mitochondrial Membrane Potential (AID 2282917); conditions: imaging, actives raise or lower the signal
How it was run: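 HepG2 cells dosed 72 hr with compound at 0.39–200 uM in duplicate, 0.5% v/v DMSO final. Mitochondria stained with 250 nM MitoTracker Red CMXRos for 30 min before formaldehyde fixation, imaged by high-content fluorescence; bidirectional fit versus DMSO.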

[12] = APR_HepG2_MitoticArrest_72hr: Apredica 72-hour HepG2 Assay for Mitotic Arrest (AID 2282918); conditions: high-content imaging, actives raise or lower the signal
How it was run: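 Read-out is phospho-histone H3 immunofluorescence with Hoechst nuclear segmentation, imaged at 20x. Human HepG2 liver cells received ten concentrations (0.39–200 uM, final DMSO 0.5% v/v) for 72 hr before fixation. Gain or loss of signal was fitted relative to DMSO.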

[13] = APR_HepG2_P-H2AX_24hr: Apredica 24-hour HepG2 Assay for H2AX Phosphorylation (AID 2282920); conditions: high-content imaging, actives raise or lower the signal
How it was run: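 HepG2, 24 hr, cpd 0.39–200 uM (10 conc, duplicate), DMSO 0.5% v/v final. Fix 3.7% formaldehyde, Triton X-100 permeabilize, anti-phospho-H2A.x 1:200 + Hoechst 2 ug/mL. Imaged, bidirectional fit vs DMSO.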

[14] = APR_HepG2_StressKinase_72hr: Apredica 72-hour HepG2 Assay for Stress Kinase (AID 2282921); conditions: HepG2 stress kinase (phospho-c-Jun) imaging, actives raise or lower the signal
How it was run: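 Cells were exposed for 72 h to ten concentrations (0.39–200 uM, duplicate) at 0.5% v/v DMSO final, then fixed with 3.7% formaldehyde, permeabilized and immunostained for phospho-c-Jun (Cy3 secondary) with Hoechst nuclear counterstain.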

[15] = APR_HepG2_StressKinase_24hr: Apredica 24-hour HepG2 Assay for Stress Kinase (AID 2282922); conditions: HepG2 stress kinase (phospho-c-Jun) imaging, actives raise or lower the signal
How it was run: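 HepG2 cells exposed 24 h to 0.39–200 uM compound in duplicate (0.5% v/v DMSO final). Cells fixed in 3.7% formaldehyde, permeabilized and immunostained for phospho-c-Jun; read by high-content fluorescence imaging, fitted bidirectionally against DMSO.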

[16] = APR_HepG2_p53Act_72hr: Apredica 72-hour HepG2 Assay for p53 Activation (AID 2282923); conditions: high-content imaging, actives raise or lower the signal;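 also: average cellular p53 protein immunofluorescence intensity in HepG2 cells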
How it was run: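 Cells were dosed for 72 hr with compounds at 0.39–200 uM in duplicate (final DMSO 0.5% v/v), then fixed in 3.7% formaldehyde, permeabilized with Triton X-100 and immunostained for p53 (Cy5) with Hoechst 33342 nuclear counterstain.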

[17] = APR_HepG2_MitoMass_72hr: Apredica 72-hour HepG2 Assay for Mitochondrial Mass (AID 2282924); conditions: high-content imaging, actives raise or lower the signal;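 also: MitoTracker Red CMXRos stain intensity per cell imaged as mitochondrial mass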
How it was run: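 HepG2 cells dosed 72 hr at 0.39–200 uM (0.5% DMSO), in duplicate. MitoTracker Red CMXRos 250 nM loaded 30 min before formaldehyde fixation; high-content fluorescence imaging, bidirectional fit versus DMSO.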

[18] = APR_HepG2_MicrotubuleCSK_24hr: Apredica 24-hour HepG2 Assay for Microtubule CSK Stabilty (AID 2282909); conditions: HepG2 microtubule cytoskeleton imaging, actives raise or lower the signal
How it was run: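 HepG2 cells exposed 24 h to compounds at 0.39–200 uM (duplicate, 0.5% v/v DMSO final), then fixed, permeabilized and immunostained for alpha-tubulin with Hoechst 33342. Cytoskeleton imaged at 20x; bidirectional fit versus DMSO baseline.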

[19] = APR_HepG2_CellLoss_72hr: Apredica 72-hour HepG2 Assay for Cell Loss (AID 2282915); conditions: high-content imaging
How it was run: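 HepG2 cells exposed 72 h to compound at 0.39–200 uM (10 concentrations, duplicate) in 0.5% DMSO. Fixed with 3.7% formaldehyde and Hoechst 33342-stained. Imaged at 20x; nuclear count gives cell number, fitted bidirectionally versus DMSO.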

[20] = APR_HepG2_MicrotubuleCSK_72hr: Apredica 72-hour HepG2 Assay for Microtubule CSK Stabilty (AID 2282919); conditions: HepG2 microtubule cytoskeleton, high-content imaging, actives raise or lower the signal
How it was run: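 HepG2 cells were exposed 72 hr to compound at 0.39–200 uM in duplicate (0.5% DMSO final), then fixed and permeabilized. Alpha-tubulin immunofluorescence was imaged by high-content microscopy, with bidirectional fitting against DMSO and taxol as positive control.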

Measured: AC50

CO/C=C(/C(=O)OC)c1ccccc1Oc1cc(Oc2ccccc2C#N)ncn1
active: [1] 39.3 µM and 692 nM | [4] 16.2 µM and 36.5 µM | [6] 21.2 µM | [8] 110 µM | [9] 21 µM and 3.09 µM and 5.96 µM | [10] 53.2 µM and 42.2 µM | [11] 164 µM | [12] 13.9 µM and 24.7 µM and 31 µM | [14] 36 µM | [16] 50.7 µM and 53 µM and 50.6 µM | [17] 1.68 µM and 3.44 µM
inactive: [1] | [2] | [3] | [4] | [5] | [6] | [7] | [8] | [9] | [10] | [11] | [12] | [13] | [14] | [15] | [16] | [17]

CS/C(C)=N/OC(=O)N(C)SN(C)C(=O)O/N=C(\C)SC
active: [4] 47.4 µM
not listed: [20]
inactive: all other assays above

CCOc1cc(Oc2ccc(C(F)(F)F)cc2Cl)ccc1[N+](=O)[O-]
active: [19] 31.5 µM | [12] 45 µM | [20] 19.8 µM
not listed: [18]
inactive: all other assays above

CC(C)Oc1cc(-n2nc(C(C)(C)C)oc2=O)c(Cl)cc1Cl
active: [4] 50.8 µM | [18] 46.4 µM | [19] 58.9 µM | [10] 82.2 µM | [12] 42.6 µM | [20] 52.6 µM
inactive: all other assays above

COC(=O)c1ccccc1C(=O)OC
not listed: [18]
inactive: all other assays above

COc1nc(C)nc(NC(=O)NS(=O)(=O)c2ccccc2Cl)n1
not listed: [20]
inactive: all other assays above

Reference: PubChem BioAssay (EPA / NIEHS)
